The panel holds about 79,000 compounds, 15% with a hit somewhere; the sample as a whole holds those more often. Unmarked numbers belong to inactive results. The source made the active and inactive calls. Rule as the data show it: active = growth inhibition above about 70%; inactive = the rest.
Assays:
[1] = NCI Yeast Anticancer Drug Screen. Data for the rad50 strain (AID 155);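 also: 0% = growth of vehicle-only cultures of the same strain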; conditions: S. cerevisiae rad50 strain growth inhibition, active compounds read high
In short: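 Compounds were tested on a yeast strain with an engineered DNA damage repair alteration; the reported value is growth inhibition normalised to vehicle treatment.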

[2] = NCI Yeast Anticancer Drug Screen. Data for the mec2-1 strain (AID 157); conditions: S. cerevisiae mec2-1 strain, active compounds read high
In short: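 Test agents were screened against the mec2-1 yeast strain, with defined DNA repair or cell cycle alteration. Growth was scored as inhibition against vehicle-only controls.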

[3] = NCI Yeast Anticancer Drug Screen. Data for the sgs1 mgt1 strain (AID 161);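 also: 0% = growth of cultures given vehicle only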; conditions: S. cerevisiae sgs1 mgt1 strain, active compounds read high
In short: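 Mutant yeast exposed to compound; growth scored against vehicle-only wells.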

[4] = NCI Yeast Anticancer Drug Screen. Data for the cln2 rad14 strain (AID 165);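 also: 0% = growth equal to vehicle treated cultures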; conditions: S. cerevisiae cln2 rad14 strain, active compounds read high
In short: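 Growth of compound-exposed yeast (cln2 rad14 genotype) measured and expressed as inhibition relative to vehicle.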

[5] = NCI Yeast Anticancer Drug Screen. Data for the bub3 strain (AID 167); conditions: S. cerevisiae bub3 mutant strain, active compounds read high
In short: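 Growth of a checkpoint-deficient yeast mutant is measured after compound exposure. Values represent inhibition relative to vehicle.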

[6] = NCI Yeast Anticancer Drug Screen. Data for the mlh1 rad18 strain (AID 175); conditions: S. cerevisiae mlh1 rad18 strain growth inhibition, active compounds read high
In short: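 In this whole-cell yeast screen, a strain with altered DNA damage repair is challenged with compound, and its growth is measured against matched vehicle-treated controls.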

[7] = at 5.0 µM (retest, dose inferred, filed as 0.5)
[8] = at 50.0 µM (retest, dose inferred, filed as 5.0)

CCCCCc1[nH]nc(C(=O)OC)c1N=NN1CCOCC1
growth inhibition [1, 7]: 43% | growth inhibition [1, 8]: 98% (active) | growth inhibition ([1]; at 50.0 µM): 99.2% (active) | growth inhibition [2, 7]: 91% (active) | growth inhibition [2, 8]: 99% (active) | growth inhibition ([2]; at 50.0 µM): 99.6% (active) | growth inhibition [3, 7]: 62% | growth inhibition [3, 8]: 99% (active) | growth inhibition ([3]; at 50.0 µM): 99.5% (active) | growth inhibition [4, 7]: 68% | growth inhibition [4, 8]: 99% (active) | growth inhibition ([4]; at 50.0 µM): 99.5% (active) | growth inhibition [5, 7]: 81% (active) | growth inhibition [5, 8]: 99% (active) | growth inhibition ([5]; at 50.0 µM): 99.4% (active) | growth inhibition [6, 7]: 89% (active) | growth inhibition [6, 8]: 99% (active) | growth inhibition ([6]; at 50.0 µM): 99.5% (active)

C=C1C(=O)[C@@]23CC[C@H]4[C@@](C)(CCC[C@@]4(C)C(=O)OC)[C@@H]2CC[C@]1(O)C3
growth inhibition [1, 7]: 83% (active) | growth inhibition [1, 8]: 99% (active) | growth inhibition ([1]; at 50.0 µM): 92.2% (active) | growth inhibition [2, 7]: 92% (active) | growth inhibition [2, 8]: 99% (active) | growth inhibition ([2]; at 50.0 µM): 94.4% (active) | growth inhibition [3, 7]: 83% (active) | growth inhibition [3, 8]: 99% (active) | growth inhibition ([3]; at 50.0 µM): 94% (active) | growth inhibition [4, 7]: 54% | growth inhibition [4, 8]: 99% (active) | growth inhibition ([4]; at 50.0 µM): 92.2% (active) | growth inhibition [5, 7]: 94% (active) | growth inhibition [5, 8]: 99% (active) | growth inhibition ([5]; at 50.0 µM): 93.7% (active) | growth inhibition [6, 7]: 92% (active) | growth inhibition [6, 8]: 99% (active) | growth inhibition ([6]; at 50.0 µM): 90.8% (active)

CN(C)N=Nc1c(-c2ccccc2)n[nH]c1-c1ccccc1
growth inhibition [1, 7]: 95% (active) | growth inhibition [1, 8]: 99% (active) | growth inhibition ([1]; at 50.0 µM): 99.6% (active) | growth inhibition [2, 7]: 99% (active) | growth inhibition [2, 8]: 100% (active) | growth inhibition ([2]; at 50.0 µM): 99.5% (active) | growth inhibition [3, 7]: 99% (active) | growth inhibition [3, 8]: 100% (active) | growth inhibition ([3]; at 50.0 µM): 99.3% (active) | growth inhibition [4, 7]: 99% (active) | growth inhibition [4, 8]: 99% (active) | growth inhibition ([4]; at 50.0 µM): 99.5% (active) | growth inhibition [5, 7]: 99% (active) | growth inhibition [5, 8]: 99% (active) | growth inhibition ([5]; at 50.0 µM): 99.5% (active) | growth inhibition [6, 7]: 99% (active) | growth inhibition [6, 8]: 100% (active) | growth inhibition ([6]; at 50.0 µM): 99.5% (active)

Cc1cccc(C)c1NC(=O)CSC(N)=O
growth inhibition [1, 7]: 4% | growth inhibition [1, 8]: 22% | growth inhibition ([1]; at 50.0 µM): 72.2% (active) | growth inhibition [2, 7]: -1% | growth inhibition [2, 8]: 24% | growth inhibition ([2]; at 50.0 µM): 65% | growth inhibition [3, 7]: 0% | growth inhibition [3, 8]: 22% | growth inhibition ([3]; at 50.0 µM): 87.2% (active) | growth inhibition [4, 7]: 5% | growth inhibition [4, 8]: -1% | growth inhibition ([4]; at 50.0 µM): 56.1% | growth inhibition [5, 7]: 4% | growth inhibition [5, 8]: 42% | growth inhibition ([5]; at 50.0 µM): 75.5% (active) | growth inhibition [6, 7]: 7% | growth inhibition [6, 8]: 26% | growth inhibition ([6]; at 50.0 µM): 73.2% (active)

Oc1ccccc1C1N(Cc2ccc(Cl)cc2)CCN1Cc1ccc(Cl)cc1
growth inhibition [1, 7]: 7% | growth inhibition [1, 8]: 57% | growth inhibition ([1]; at 50.0 µM): 18.2% | growth inhibition [2, 7]: 7% | growth inhibition [2, 8]: 58% | growth inhibition ([2]; at 50.0 µM): 17.6% | growth inhibition [3, 7]: 20% | growth inhibition [3, 8]: 93% (active) | growth inhibition ([3]; at 50.0 µM): 46.5% | growth inhibition [4, 7]: 14% | growth inhibition [4, 8]: 58% | growth inhibition ([4]; at 50.0 µM): 62.6% | growth inhibition [5, 7]: 22% | growth inhibition [5, 8]: 81% (active) | growth inhibition ([5]; at 50.0 µM): 16.4% | growth inhibition [6, 7]: 22% | growth inhibition [6, 8]: 70% (active) | growth inhibition ([6]; at 50.0 µM): 18.4%

O=C(O)c1ccc2ccccc2c1C(=O)c1cccc2ccccc12
growth inhibition [1, 7]: 12% | growth inhibition [1, 8]: 12% | growth inhibition ([1]; at 50.0 µM): 86.8% (active) | growth inhibition [2, 7]: 1% | growth inhibition [2, 8]: 8% | growth inhibition ([2]; at 50.0 µM): 83.5% (active) | growth inhibition [3, 7]: 0% | growth inhibition [3, 8]: 21% | growth inhibition ([3]; at 50.0 µM): 90.4% (active) | growth inhibition [4, 7]: 7% | growth inhibition [4, 8]: 9% | growth inhibition ([4]; at 50.0 µM): 92.1% (active) | growth inhibition [5, 7]: 0% | growth inhibition [5, 8]: 3% | growth inhibition ([5]; at 50.0 µM): 83.2% (active) | growth inhibition [6, 7]: -5% | growth inhibition [6, 8]: 15% | growth inhibition ([6]; at 50.0 µM): 92.2% (active)

C[C@@H]1CC=C[C@@H](NC(=O)OCc2ccccc2)[C@H]1C=O
growth inhibition [1, 7]: -4% | growth inhibition [1, 8]: 30% | growth inhibition ([1]; at 50.0 µM): 13.6% | growth inhibition [2, 7]: -5% | growth inhibition [2, 8]: -2% | growth inhibition ([2]; at 50.0 µM): -7.1% | growth inhibition [3, 7]: -2% | growth inhibition [3, 8]: 15% | growth inhibition ([3]; at 50.0 µM): 69.3% | growth inhibition [4, 7]: -8% | growth inhibition [4, 8]: 12% | growth inhibition ([4]; at 50.0 µM): 15.7% | growth inhibition [5, 7]: -18% | growth inhibition [5, 8]: 47% | growth inhibition ([5]; at 50.0 µM): 5.3% | growth inhibition [6, 7]: -20% | growth inhibition [6, 8]: 40% | growth inhibition ([6]; at 50.0 µM): 80.2% (active)

O=C1CSC(=S)N1c1cccc(Cl)c1
growth inhibition [1, 7]: 20% | growth inhibition [1, 8]: 28% | growth inhibition ([1]; at 50.0 µM): 40.5% | growth inhibition [2, 7]: 15% | growth inhibition [2, 8]: 23% | growth inhibition ([2]; at 50.0 µM): 86% (active) | growth inhibition [3, 7]: 13% | growth inhibition [3, 8]: 94% (active) | growth inhibition ([3]; at 50.0 µM): 79.6% (active) | growth inhibition [4, 7]: 9% | growth inhibition [4, 8]: 73% (active) | growth inhibition ([4]; at 50.0 µM): 19.4% | growth inhibition [5, 7]: 8% | growth inhibition [5, 8]: 92% (active) | growth inhibition ([5]; at 50.0 µM): 70.2% (active) | growth inhibition [6, 7]: 24% | growth inhibition [6, 8]: 48% | growth inhibition ([6]; at 50.0 µM): 91.7% (active)

O=C1C=CC(=O)N1c1cccc([N+](=O)[O-])c1
growth inhibition [1, 7]: 78% (active) | growth inhibition [1, 8]: 99% (active) | growth inhibition ([1]; at 50.0 µM): 99.6% (active) | growth inhibition [2, 7]: 95% (active) | growth inhibition [2, 8]: 100% (active) | growth inhibition ([2]; at 50.0 µM): 99.7% (active) | growth inhibition [3, 7]: 93% (active) | growth inhibition [3, 8]: 99% (active) | growth inhibition ([3]; at 50.0 µM): 99.5% (active) | growth inhibition [4, 7]: 84% (active) | growth inhibition [4, 8]: 99% (active) | growth inhibition ([4]; at 50.0 µM): 99.7% (active) | growth inhibition [5, 7]: 99% (active) | growth inhibition [5, 8]: 99% (active) | growth inhibition ([5]; at 50.0 µM): 99.3% (active) | growth inhibition [6, 7]: 91% (active) | growth inhibition [6, 8]: 99% (active) | growth inhibition ([6]; at 50.0 µM): 99.5% (active)

O=NNc1ccc(Sc2ccc3ccccc3c2)cn1
growth inhibition [1, 7]: 21% | growth inhibition [1, 8]: 41% | growth inhibition ([1]; at 50.0 µM): 21.5% | growth inhibition [2, 7]: 24% | growth inhibition [2, 8]: 36% | growth inhibition ([2]; at 50.0 µM): 12.2% | growth inhibition [3, 7]: 20% | growth inhibition [3, 8]: 27% | growth inhibition ([3]; at 50.0 µM): 19.1% | growth inhibition [4, 7]: 32% | growth inhibition [4, 8]: 43% | growth inhibition ([4]; at 50.0 µM): 24.8% | growth inhibition [5, 7]: 30% | growth inhibition [5, 8]: 37% | growth inhibition ([5]; at 50.0 µM): 35% | growth inhibition [6, 7]: 25% | growth inhibition [6, 8]: 47% | growth inhibition ([6]; at 50.0 µM): 51.5%

Source: PubChem BioAssay (NCI)
